Integrin act MD: activates integrin-mediated alleviation for muscular dystrophy | alpha7betagal myoblasts, beta-gal FDG fluorescence, 48 h | Potency, µM (top dose mostly 38.3 µM), for inactives: at the highest dose activation, usual class: activators | hit rate 0.064% among 350,000 | AID 624291; active = well fitted activation curve with a large enough effect; inconclusive = small, poorly fitted or top-dose-only effect; inactive = no such curve, though single readings can be large or run the other way;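 also: potency is read from the fitted curve at half-maximal effect; 100% = response of the positive control SU9516; nearly all actives have a fitted effect of over 60% in size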
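alpha7betagal+/- myoblasts (passage 13, 250/well) treated 48 h at 37C with compounds at 1:260 dilution of DMSO stock. Lysed, then beta-galactosidase activity read as FDG fluorescence (ex 480/em 540) after 30 min, with pre-read for autofluorescence.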
D3 antag: antagonists of human D3 dopamine receptor. P35462. D3R cells, DiscoveRx beta-arrestin luminescence, antagonist mode; stronger effect = lower value. max response, negative = inhibition, %. hit rate 2.5% among 360,000. AID 652054; in the data active = max response below about -50%; inconclusive = no clear call, values can overlap the other calls; also: % is scaled to controls: 0 for no effect and ±100 for the full control effect
Target sequence (P35462 whole entry, looked up): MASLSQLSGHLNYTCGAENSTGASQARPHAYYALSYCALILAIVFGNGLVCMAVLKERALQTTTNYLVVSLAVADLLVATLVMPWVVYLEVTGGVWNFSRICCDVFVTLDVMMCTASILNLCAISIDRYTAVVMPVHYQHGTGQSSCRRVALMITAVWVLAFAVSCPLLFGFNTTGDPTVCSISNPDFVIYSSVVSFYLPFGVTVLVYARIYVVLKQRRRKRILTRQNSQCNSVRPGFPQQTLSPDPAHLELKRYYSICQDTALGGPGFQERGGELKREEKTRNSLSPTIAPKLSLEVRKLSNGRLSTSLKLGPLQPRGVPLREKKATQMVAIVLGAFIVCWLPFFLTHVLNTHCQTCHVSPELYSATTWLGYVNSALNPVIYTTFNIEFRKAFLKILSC
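Cells plated overnight at 1500 cells/well, then exposed to library compounds with dopamine controls for 90 minutes at 37 degrees C. DiscoveRx reagent added for 30–60 minutes at room temperature; luminescence read, quantitative HTS format.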
D3 ag: activates the human D3 dopamine receptor; P35462; D3R DiscoveRx beta-arrestin cells, luminescence, 90 min; max activation, %; hit rate 0.58% among 410,000; AID 652048; in the data active = max activation above about 30%; also: 0% is about no effect
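Cells at 1500/well, incubated overnight, then treated with pinned compounds (dopamine as control) for 90 min at 37 degrees C. DiscoveRx reagent added for 30 - 60 minutes at room temperature; luminescence read.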
An asterisk follows results filed as active; u = inconclusive; x = not tested or not shown; [ ] = dose if it differs, or a comment. Sampled rows, rich in hits. Any-hit rate of the full collection: about 2.9%.

SMILES	Integrin act MD	D3 antag	D3 ag
COc1ccccc1/C=C/C1NC(=O)NC(C)=C1C(=O)OC(C)C (stereo unspecified)	-31.2%	-9.6	-13.8
Cc1ccccc1S(=O)Cc1ccc(C(=O)NC2CCN(Cc3ccccc3)CC2)o1 (stereo unspecified)	-38.3%	-21.9	-22.9
N#CC(=C1C=CC(=NO)C(Cl)=C1)c1ccc(Cl)cc1	-58.8%	45.7	-5.6
COc1ccccc1OCCNC1CCCC1	19.4%	-76.3*	-6.5
O=C(O)COCC(=O)NC1CCN(Cc2ccccc2)CC1	-13.5%	6.6	6.4
Cc1ccc(-c2nnc(Nc3ccc4c(c3)OCO4)c3ccccc23)cc1S(N)(=O)=O	5.9%	1.2	-18.5
CN1CCN(C2=Nc3ccccc3Cc3ccccc32)CC1	x	x	-22.6
CN1CCN(c2oc(-c3ccccc3)nc2S(=O)(=O)c2ccc(Br)cc2)CC1	-19.2%	-67.1*	-35.8
O=C(NCC(=O)N1CCN(C/C=C/c2ccccc2)CC1)c1ccc(Br)cc1	u	-11.7	-7.2
NC(=S)c1cc2ccc(O)cc2oc1=O	26.7%	-68.3*	-25.1
COc1ccccc1-n1cc(-c2ccc(C)cc2)nc1S(=O)(=O)CC(=O)Nc1ccccc1C(F)(F)F	x	x	-16.8
COc1ccc(C2=NOC(Cn3nc(C(=O)NCc4cccc(Br)c4)cc3-c3ccccc3)C2)cc1 (stereo unspecified)	-7.0%	34.4	1.7
CCOC(=O)C(=CNNc1cccc(Cl)c1)C(=O)OCC	-2.9%	12.8	5.0
CCOc1ccc(C(=O)OCC(=O)NCc2ccccc2)cc1OCC	0.4%	12.8	2.4
O=C(N/N=C/c1ccccc1Cl)c1n[nH]c2c1CCCC2	-9.4%	-6.9	2.7
O=C(c1ccccc1)N1CCN(Cc2c[nH]c3ccccc23)CC1	-2.0%	-85.2*	2.5
O=C(Cn1ncc2c([nH]c3ccccc32)c1=O)NCCCN1CCN(c2ccccc2)CC1	-21.0%	-62.9*	6.1
COc1ccc(NC(=O)CN(C)C(=O)CNC(=O)Cc2cccc3ccccc23)cc1	6.6%	-9.8	2.9
COc1ccc(-c2nnn(CC(=O)N(Cc3ccc(F)cc3)C(C(=O)NC3CCCC3)c3ccc(F)cc3)n2)cc1 (stereo unspecified)	28.7%	-60.4*	-10.7
CCOC(=O)c1ccc(CNC(=O)CSc2nnc(-c3ccncc3)o2)cc1	-3.4%	7.5	2.0
COc1ccc(N(C(=O)c2snc(C(N)=O)c2N)C(C(=O)NC2CCCC2)c2cccs2)cc1OC (stereo unspecified)	13.9%	-3.2	-5.7
Cc1cc(N2C(=O)CC(N3CCN(c4ccc(C(=O)c5cccs5)cc4)CC3)C2=O)no1 (stereo unspecified)	-8.7%	-52.1*	3.4
COc1cc(/C=C2\C(=O)ON=C2c2ccccc2)cc(Br)c1O	-24.8%	-8.8	6.3
Cn1c(-c2c(N)n(CCCc3ccccc3)c3nc4ccccc4nc23)nc2ccccc21	-0.2%[7.66 µM]	14.3	3.6
O=C1CCC(=O)N1CCC(c1ccc(F)cc1)c1ccco1 (stereo unspecified)	-31.3%	-8.6	9.4
SMILES	Integrin act MD	D3 antag	D3 ag
COc1ccc(OC)c(-n2c(-c3cc(-c4ccc(F)cc4)n[nH]3)n[nH]c2=S)c1	0.3%	-80.8*	-3.3
COc1ccc(CCN2C(=O)CSC2=Nc2ccc(C(C)C)cc2)cc1OC	-54.1%	45.9	43.4*
O=C(Nc1ccnn1C1CCN(C/C=C/c2ccccc2)CC1)c1cccc(F)c1	-0.4%	-4.5	-7.4
CCOc1cccc(C2/C(=C(/O)c3ccc4c(c3)CC(C)O4)C(=O)C(=O)N2CCCn2ccnc2)c1 (stereo unspecified)	-1.1%	9.2	2.3
CN(C)CCC=C1c2ccccc2C(C)(C)c2ccccc21	x	x	-16.5
Cc1cccc(CSc2nc3ccncc3n2CC(=O)Nc2cc(C)cc(C)c2)c1	-6.6%	-54.6*	-11.1
CCOc1cc(/C=C2\N=C(SCC)SC2=O)cc([N+](=O)[O-])c1OC(C)=O	19.4%	-96.6*	-7.7
CCCCOc1ccc(C(=O)CCN2CCCCC2)cc1	x	-56.0*	-43.6
c1ccc(CCCCNCC2COc3ccccc3O2)cc1 (stereo unspecified)	-10.1%	-91.4*	-7.8
N#CCc1c(C#N)c(N)nc(N2CCN(Cc3ccc4c(c3)OCO4)CC2)c1C#N	-22.9%	u	-10.3
CC(CNCC1CCCO1)COc1cccc2ccccc12 (stereo unspecified)	-45.3%	-21.2	-10.9
COc1ccc(OC)c(C(=O)CSc2nnnn2C)c1	0.0%	18.7	8.2
CCOc1cccc(OCCNC2CCCC2)c1	u	u	-14.7
CCN1C(=O)[C@H]2[C@H]3CN=C(SCc4ccc(C(=O)OC)cc4)N3[C@@](Cc3ccccc3)(C(=O)OC)[C@H]2C1=O	-8.6%	u	-63.7
CCCNC(=O)C1CC(c2ccc(C(F)(F)F)cc2)=NO1 (stereo unspecified)	-4.0%	-14.1	38.1*
COc1ccc2c(c1)/C(=C\c1cccc(/C=C3/C(=O)Nc4ccc(OC)cc43)n1)C(=O)N2	-57.3%	-53.0*	-18.2
CC(C)OCCCNc1ncc2c(n1)CC(c1cccs1)CC2=O (stereo unspecified)	14.2%	u	2.2
Cn1cc(/C=C(\NC(=O)c2ccccc2)C(=O)NCCCn2ccnc2)c2ccccc21	-2.5%	-19.1	-12.5
Cc1cc(C)cc(NC(=O)c2ccc(Cn3nc(C)c(Cl)c3C)o2)c1	-16.2%	65.5	-2.1
CCc1nc(C)cc(N)c1OCc1ccccc1	-19.2%	11.0	0.7
Oc1ccccc1N=Nc1nc(-c2ccccc2)c(-c2ccccc2)[nH]1	0.8%	-71.6*	-36.9
CCN1CCN(C(=S)c2ccc(Cl)cc2)CC1	3.4%	-68.6*	-1.5
C[C@H](NC(=O)c1cc2cc(Cl)ccc2n1C)C(=O)N1CCC[C@H]1C(=O)O	2.0%	7.8	0.6
c1ccc(CNc2c(-c3cccc(SC4CCCCC4)c3)nc3ccccn23)cc1	-41.1%	89.9	43.1*
CC(=O)C1=C(O)C(=O)N(Cc2ccccc2)C1c1ccc(Cl)cc1 (stereo unspecified)	2.0%	5.2	5.7
SMILES	Integrin act MD	D3 antag	D3 ag
CCOc1ccc2nc3c(cc2c1)CN(CCCO)C(=NCCOC)S3	-35.6%	-7.8	1.4
Cc1ccc(NCN2C(=O)C(=O)c3ccccc32)nc1	-4.2%	-64.1*	-50.2
Cc1ccsc1C(=O)OCC(=O)N1CCN(c2ccccc2)CC1	-29.9%	-13.2	3.6
O=C(NCC1COCCO1)c1ccc(OC2CCN(CCc3ccccc3)CC2)cc1 (stereo unspecified)	20.9%	-5.5	-28.2
c1cc(CN2CCN(C3CCCCCC3)CC2)ccn1	23.8%	-0.6	-8.1
O=C(COc1ccccc1F)NNC(=O)c1ccc(F)c(S(=O)(=O)N2CCOCC2)c1	-8.5%	8.3	-4.4

Bioassay records (PubChem)
